What was measured:
Assay in all cases: DAPPL (digital affinity profiling via proximity ligation, sequencing); 10 mM Tris-HCl pH 7.5, 50 mM NaCl, 1 mM DTT, 4% glycerol, room temperature, 30 min; GST-TFs on glutathione beads, 16-mer random dsDNA library, 0.1% formaldehyde crosslink after washing; high values mean tight binding
Details in all cases: protein: recombinant; tags: N-terminal GST; dsDNA, one strand shown
FLI1 = biological target: T1, FLI1 (Homo sapiens, UniProt Q01543 1-452)
T1 sequence: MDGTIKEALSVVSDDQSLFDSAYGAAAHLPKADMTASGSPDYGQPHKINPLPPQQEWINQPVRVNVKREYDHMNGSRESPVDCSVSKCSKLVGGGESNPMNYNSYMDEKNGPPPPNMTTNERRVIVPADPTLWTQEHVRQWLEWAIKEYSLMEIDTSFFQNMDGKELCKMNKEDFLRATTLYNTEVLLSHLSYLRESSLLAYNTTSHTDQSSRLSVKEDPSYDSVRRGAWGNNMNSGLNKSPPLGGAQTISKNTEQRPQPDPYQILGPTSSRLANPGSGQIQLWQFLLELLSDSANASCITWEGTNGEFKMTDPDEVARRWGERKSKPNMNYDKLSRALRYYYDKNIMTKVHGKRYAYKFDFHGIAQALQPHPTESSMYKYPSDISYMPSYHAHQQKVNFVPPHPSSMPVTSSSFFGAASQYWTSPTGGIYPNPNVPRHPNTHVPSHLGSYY
Outline: (§1)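 Human transcription factors were made in yeast as GST fusions, captured on glutathione beads and barcoded with DNA. With a tag-only sample included, the pool was incubated with 200 nmole of a random double-stranded 16-mer DNA library in Tris/NaCl/DTT/glycerol buffer at room temperature for 30 min, then crosslinked with 0.1% formaldehyde after washing, ligated by proximity, amplified and sequenced. For binding signal, each hexamer's read frequency for a factor is divided by its frequency for the tag-only sample.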

ELK1 = biological target: T2, ELK1 (Homo sapiens, UniProt P19419 1-428)
T2 sequence: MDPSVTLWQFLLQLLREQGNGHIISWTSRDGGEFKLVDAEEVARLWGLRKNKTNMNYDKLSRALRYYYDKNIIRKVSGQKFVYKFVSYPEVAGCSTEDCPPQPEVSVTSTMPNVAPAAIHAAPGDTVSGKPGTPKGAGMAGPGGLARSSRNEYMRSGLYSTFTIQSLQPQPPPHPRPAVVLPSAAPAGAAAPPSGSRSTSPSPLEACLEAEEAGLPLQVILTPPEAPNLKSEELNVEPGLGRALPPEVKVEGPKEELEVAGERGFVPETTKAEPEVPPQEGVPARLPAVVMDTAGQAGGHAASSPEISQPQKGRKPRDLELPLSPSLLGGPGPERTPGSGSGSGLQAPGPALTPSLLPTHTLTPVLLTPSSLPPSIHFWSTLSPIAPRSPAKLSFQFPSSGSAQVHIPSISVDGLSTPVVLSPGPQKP
Outline: as §1

GABPA = biological target: T3, GABPA (Homo sapiens, UniProt Q06546 1-454)
T3 sequence: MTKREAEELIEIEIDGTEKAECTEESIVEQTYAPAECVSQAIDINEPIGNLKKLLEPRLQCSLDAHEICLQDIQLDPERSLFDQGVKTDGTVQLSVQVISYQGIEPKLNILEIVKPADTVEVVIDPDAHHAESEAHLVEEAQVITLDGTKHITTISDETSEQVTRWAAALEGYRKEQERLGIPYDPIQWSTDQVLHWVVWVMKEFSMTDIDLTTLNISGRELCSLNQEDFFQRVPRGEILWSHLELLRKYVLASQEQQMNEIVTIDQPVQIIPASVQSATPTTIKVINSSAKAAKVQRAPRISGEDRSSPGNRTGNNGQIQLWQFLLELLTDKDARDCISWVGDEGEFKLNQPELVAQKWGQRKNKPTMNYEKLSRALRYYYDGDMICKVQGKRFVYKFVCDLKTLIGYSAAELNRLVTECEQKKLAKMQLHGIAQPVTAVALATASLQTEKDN
Outline: as §1

ERG = biological target: T4, ERG (Homo sapiens, UniProt P11308 1-479)
T4 sequence: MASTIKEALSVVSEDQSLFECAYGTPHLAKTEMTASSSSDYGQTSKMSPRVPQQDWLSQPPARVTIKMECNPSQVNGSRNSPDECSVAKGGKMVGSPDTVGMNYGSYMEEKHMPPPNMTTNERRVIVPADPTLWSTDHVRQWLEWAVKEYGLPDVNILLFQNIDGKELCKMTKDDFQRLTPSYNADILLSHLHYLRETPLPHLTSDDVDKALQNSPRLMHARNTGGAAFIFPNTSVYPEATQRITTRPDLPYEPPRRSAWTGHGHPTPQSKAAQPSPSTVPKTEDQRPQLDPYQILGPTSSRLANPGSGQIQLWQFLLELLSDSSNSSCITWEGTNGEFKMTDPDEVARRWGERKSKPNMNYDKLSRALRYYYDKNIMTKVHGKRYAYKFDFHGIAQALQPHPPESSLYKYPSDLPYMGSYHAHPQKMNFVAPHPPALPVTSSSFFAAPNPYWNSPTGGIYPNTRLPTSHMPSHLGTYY
Outline: as §1

ELF1 = ELF1 (Homo sapiens, UniProt P32519 1-619)
ELF1, sequence (P32519 whole entry): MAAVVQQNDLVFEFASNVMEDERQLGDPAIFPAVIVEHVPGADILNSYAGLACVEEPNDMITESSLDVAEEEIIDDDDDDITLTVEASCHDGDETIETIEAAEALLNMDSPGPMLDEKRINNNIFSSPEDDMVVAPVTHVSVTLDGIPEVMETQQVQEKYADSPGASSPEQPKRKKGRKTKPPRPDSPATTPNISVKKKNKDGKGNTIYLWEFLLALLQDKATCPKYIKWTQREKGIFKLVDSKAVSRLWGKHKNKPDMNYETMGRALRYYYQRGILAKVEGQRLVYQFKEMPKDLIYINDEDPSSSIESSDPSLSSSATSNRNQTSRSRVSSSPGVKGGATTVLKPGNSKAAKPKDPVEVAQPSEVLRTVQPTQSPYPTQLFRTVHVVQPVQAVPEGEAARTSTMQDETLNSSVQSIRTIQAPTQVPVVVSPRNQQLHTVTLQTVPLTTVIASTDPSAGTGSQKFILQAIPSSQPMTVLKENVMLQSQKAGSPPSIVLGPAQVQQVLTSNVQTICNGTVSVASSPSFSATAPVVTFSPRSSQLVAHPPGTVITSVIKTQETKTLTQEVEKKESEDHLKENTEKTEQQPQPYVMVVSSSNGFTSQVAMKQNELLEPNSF
Outline: as §1

EHF = biological target: T5, EHF (Homo sapiens, UniProt Q9NZC4 1-300)
T5 sequence: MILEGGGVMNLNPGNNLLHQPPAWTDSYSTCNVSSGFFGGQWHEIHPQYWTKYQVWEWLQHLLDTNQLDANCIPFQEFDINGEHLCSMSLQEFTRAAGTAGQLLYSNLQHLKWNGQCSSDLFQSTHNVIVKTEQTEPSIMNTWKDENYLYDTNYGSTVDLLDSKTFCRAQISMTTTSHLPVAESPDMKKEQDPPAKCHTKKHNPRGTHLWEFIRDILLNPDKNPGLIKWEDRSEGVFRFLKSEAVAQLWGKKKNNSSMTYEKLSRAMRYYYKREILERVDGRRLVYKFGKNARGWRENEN
Outline: as §1

SPIB = SPIB (Homo sapiens, UniProt Q01892 1-262)
SPIB, sequence (Q01892 whole entry): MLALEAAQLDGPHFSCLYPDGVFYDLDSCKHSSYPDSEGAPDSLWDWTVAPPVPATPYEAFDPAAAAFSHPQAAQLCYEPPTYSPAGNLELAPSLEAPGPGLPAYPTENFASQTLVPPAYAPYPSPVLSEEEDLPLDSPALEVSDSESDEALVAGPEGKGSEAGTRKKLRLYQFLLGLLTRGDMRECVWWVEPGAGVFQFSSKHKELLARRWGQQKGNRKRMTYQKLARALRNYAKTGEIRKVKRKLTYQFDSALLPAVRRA
Outline: as §1

FEV = biological target: T6, FEV (Homo sapiens, UniProt Q99581 1-238)
T6 sequence: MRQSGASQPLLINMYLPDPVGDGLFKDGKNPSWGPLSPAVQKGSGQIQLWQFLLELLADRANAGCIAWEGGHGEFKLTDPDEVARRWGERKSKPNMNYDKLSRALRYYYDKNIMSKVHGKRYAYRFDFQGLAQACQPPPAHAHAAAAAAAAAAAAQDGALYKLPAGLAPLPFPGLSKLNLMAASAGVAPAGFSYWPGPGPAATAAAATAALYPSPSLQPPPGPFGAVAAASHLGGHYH
Outline: as §1

ETV5 = ETV5 (Homo sapiens, UniProt P41161 1-510)
ETV5, sequence (P41161 whole entry): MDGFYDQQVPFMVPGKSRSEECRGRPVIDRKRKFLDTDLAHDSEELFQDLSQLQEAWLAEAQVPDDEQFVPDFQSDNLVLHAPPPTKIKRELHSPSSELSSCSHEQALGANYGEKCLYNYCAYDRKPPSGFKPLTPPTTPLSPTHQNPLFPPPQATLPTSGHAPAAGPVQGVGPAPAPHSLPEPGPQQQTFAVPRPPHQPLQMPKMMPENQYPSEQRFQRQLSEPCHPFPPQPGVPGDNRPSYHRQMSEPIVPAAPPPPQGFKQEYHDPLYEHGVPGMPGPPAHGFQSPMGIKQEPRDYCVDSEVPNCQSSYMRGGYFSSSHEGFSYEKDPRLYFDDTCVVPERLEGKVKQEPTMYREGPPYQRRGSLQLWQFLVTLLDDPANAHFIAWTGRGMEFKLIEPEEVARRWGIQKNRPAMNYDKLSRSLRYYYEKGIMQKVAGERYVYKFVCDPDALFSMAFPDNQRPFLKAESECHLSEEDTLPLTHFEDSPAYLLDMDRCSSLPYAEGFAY
Outline: as §1

SPIC = biological target: T7, SPIC (Homo sapiens, UniProt Q8N5J4 1-248)
T7 sequence: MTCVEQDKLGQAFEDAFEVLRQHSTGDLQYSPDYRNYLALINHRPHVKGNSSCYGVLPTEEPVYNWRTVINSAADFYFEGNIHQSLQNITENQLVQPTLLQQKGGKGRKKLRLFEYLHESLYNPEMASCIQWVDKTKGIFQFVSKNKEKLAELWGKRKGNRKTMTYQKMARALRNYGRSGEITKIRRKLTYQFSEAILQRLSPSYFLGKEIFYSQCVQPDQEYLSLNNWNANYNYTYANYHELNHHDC
Outline: as §1

ELF4 = ELF4 (Homo sapiens, UniProt Q99607 1-663)
ELF4, sequence (Q99607 whole entry): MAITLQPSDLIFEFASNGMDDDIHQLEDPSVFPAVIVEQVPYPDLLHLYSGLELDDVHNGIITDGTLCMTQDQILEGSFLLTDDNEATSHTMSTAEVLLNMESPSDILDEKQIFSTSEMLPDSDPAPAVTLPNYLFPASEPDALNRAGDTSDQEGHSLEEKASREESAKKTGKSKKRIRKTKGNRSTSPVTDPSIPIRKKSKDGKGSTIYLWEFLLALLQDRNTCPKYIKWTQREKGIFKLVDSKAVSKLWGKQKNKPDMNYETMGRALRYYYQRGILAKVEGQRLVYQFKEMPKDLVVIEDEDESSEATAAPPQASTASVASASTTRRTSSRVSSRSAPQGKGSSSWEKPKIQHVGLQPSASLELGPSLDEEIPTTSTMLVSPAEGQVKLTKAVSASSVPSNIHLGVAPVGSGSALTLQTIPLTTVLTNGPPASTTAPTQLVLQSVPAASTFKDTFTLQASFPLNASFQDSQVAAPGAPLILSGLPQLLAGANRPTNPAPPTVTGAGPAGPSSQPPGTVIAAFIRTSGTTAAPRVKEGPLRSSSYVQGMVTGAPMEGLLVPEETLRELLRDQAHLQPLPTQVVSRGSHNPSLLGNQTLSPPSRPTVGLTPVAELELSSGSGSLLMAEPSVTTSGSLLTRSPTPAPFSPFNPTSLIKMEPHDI
Outline: as §1

ELK4 = biological target: T8, ELK4 (Homo sapiens, UniProt P28324-2 1-405)
T8 sequence: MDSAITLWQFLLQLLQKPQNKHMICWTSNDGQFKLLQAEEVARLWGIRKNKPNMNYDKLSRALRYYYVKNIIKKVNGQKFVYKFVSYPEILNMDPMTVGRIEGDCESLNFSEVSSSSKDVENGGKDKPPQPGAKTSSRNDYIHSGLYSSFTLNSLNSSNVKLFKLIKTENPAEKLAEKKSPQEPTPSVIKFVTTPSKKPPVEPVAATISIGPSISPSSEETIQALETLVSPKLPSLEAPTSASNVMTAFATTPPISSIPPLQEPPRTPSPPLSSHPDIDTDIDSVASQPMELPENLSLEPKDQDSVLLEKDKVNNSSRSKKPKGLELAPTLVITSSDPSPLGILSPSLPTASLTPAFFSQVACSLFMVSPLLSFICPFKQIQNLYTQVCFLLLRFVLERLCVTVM
Outline: as §1

ETV2 = biological target: T9, ETV2 (Homo sapiens, UniProt O00321 1-342)
T9 sequence: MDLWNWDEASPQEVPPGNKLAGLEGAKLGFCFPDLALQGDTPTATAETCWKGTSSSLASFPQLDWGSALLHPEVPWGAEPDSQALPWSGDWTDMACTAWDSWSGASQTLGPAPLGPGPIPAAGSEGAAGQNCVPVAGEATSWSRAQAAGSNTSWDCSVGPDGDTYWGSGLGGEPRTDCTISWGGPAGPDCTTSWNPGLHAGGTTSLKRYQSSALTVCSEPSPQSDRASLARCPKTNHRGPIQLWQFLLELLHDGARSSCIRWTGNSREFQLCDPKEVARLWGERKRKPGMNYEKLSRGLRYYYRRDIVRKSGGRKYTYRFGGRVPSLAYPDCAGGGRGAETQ
Outline: as §1

ELF3 = biological target: T10, ELF3 (Homo sapiens, UniProt P78545 1-371)
T10 sequence: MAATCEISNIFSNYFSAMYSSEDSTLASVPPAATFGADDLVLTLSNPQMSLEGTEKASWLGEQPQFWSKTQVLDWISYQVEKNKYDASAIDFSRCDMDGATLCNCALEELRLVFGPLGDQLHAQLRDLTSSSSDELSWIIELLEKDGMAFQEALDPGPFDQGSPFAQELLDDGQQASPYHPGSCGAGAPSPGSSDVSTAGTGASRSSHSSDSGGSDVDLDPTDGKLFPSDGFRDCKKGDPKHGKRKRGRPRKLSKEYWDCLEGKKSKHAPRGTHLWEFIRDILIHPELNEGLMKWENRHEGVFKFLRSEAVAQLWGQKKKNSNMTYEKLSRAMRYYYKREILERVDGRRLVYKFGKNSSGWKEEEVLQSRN
Outline: as §1

CRX = CRX (Homo sapiens, UniProt O43186 1-299)
CRX, sequence (O43186 whole entry): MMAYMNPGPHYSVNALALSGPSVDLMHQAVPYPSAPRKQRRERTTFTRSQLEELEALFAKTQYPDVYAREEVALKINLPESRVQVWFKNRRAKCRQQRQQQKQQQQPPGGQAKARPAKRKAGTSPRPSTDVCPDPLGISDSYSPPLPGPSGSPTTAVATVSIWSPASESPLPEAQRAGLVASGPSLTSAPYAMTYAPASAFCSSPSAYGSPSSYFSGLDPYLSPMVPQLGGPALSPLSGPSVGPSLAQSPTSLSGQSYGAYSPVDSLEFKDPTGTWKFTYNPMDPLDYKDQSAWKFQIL
Outline: as §1

ETV1 = ETV1 (Homo sapiens, UniProt P50549 1-477)
ETV1, sequence (P50549 whole entry): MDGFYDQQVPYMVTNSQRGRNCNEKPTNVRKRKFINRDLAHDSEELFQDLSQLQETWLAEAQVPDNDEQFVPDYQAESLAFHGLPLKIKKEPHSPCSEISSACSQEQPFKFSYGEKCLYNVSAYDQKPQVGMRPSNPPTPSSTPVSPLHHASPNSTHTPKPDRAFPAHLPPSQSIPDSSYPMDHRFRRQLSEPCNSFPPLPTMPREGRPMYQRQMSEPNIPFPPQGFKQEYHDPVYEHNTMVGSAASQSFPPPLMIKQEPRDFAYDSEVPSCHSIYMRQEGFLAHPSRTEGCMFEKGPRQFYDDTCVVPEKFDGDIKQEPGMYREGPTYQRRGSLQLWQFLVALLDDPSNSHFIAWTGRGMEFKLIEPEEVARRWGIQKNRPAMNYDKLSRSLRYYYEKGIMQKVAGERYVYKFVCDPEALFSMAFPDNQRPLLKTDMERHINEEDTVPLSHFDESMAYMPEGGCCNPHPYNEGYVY
Outline: as §1

SPI1 = SPI1 (Homo sapiens, UniProt P17947 1-270)
Outline: as §1

ELK3 = biological target: T11, ELK3 (Homo sapiens, UniProt P41970 1-407)
T11 sequence: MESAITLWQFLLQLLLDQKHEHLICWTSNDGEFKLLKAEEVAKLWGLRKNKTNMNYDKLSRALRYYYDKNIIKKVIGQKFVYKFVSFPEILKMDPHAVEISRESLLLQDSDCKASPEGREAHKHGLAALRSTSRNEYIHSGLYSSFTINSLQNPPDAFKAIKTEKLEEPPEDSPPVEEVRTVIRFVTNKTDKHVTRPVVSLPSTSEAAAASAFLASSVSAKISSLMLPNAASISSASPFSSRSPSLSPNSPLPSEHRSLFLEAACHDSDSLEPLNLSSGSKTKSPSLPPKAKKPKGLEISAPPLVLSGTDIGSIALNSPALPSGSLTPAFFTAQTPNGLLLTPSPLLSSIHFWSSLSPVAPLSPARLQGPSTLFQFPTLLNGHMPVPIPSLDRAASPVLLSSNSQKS
Outline: as §1

Row | Sequence | binding signal (FLI1) | binding signal (ELK1) | binding signal (GABPA) | binding signal (ERG) | binding signal (ELF1) | binding signal (EHF) | binding signal (SPIB) | binding signal (FEV) | binding signal (ETV5) | binding signal (SPIC) | binding signal (ELF4) | binding signal (ELK4) | binding signal (ETV2) | binding signal (ELF3) | binding signal (CRX) | binding signal (ETV1) | binding signal (SPI1) | binding signal (ELK3)
1 | GGTGTT | 1.07 fold enrichment (6-mer frequency, TF over GST control) | 1.13 fold enrichment (6-mer frequency, TF over GST control) | 1.11 fold enrichment (6-mer frequency, TF over GST control) | 1.08 fold enrichment (6-mer frequency, TF over GST control) | 1.09 fold enrichment (6-mer frequency, TF over GST control) | 1.04 fold enrichment (6-mer frequency, TF over GST control) | 1.02 fold enrichment (6-mer frequency, TF over GST control) | 1 fold enrichment (6-mer frequency, TF over GST control) | 1.09 fold enrichment (6-mer frequency, TF over GST control) | 1.09 fold enrichment (6-mer frequency, TF over GST control) | 1.09 fold enrichment (6-mer frequency, TF over GST control) | 1.13 fold enrichment (6-mer frequency, TF over GST control) | 1.13 fold enrichment (6-mer frequency, TF over GST control) | 1.03 fold enrichment (6-mer frequency, TF over GST control) | 1.01 fold enrichment (6-mer frequency, TF over GST control) | 1.04 fold enrichment (6-mer frequency, TF over GST control) |  | 
2 | CAACCT | 1.2 fold enrichment (6-mer frequency, TF over GST control) | 1.16 fold enrichment (6-mer frequency, TF over GST control) | 1.23 fold enrichment (6-mer frequency, TF over GST control) | 1.13 fold enrichment (6-mer frequency, TF over GST control) | 1.2 fold enrichment (6-mer frequency, TF over GST control) | 1.21 fold enrichment (6-mer frequency, TF over GST control) | 1.17 fold enrichment (6-mer frequency, TF over GST control) | 1.21 fold enrichment (6-mer frequency, TF over GST control) | 1.18 fold enrichment (6-mer frequency, TF over GST control) | 1.13 fold enrichment (6-mer frequency, TF over GST control) | 1.11 fold enrichment (6-mer frequency, TF over GST control) | 1.15 fold enrichment (6-mer frequency, TF over GST control) | 1.28 fold enrichment (6-mer frequency, TF over GST control) | 1.12 fold enrichment (6-mer frequency, TF over GST control) |  | 1.2 fold enrichment (6-mer frequency, TF over GST control) | 1.14 fold enrichment (6-mer frequency, TF over GST control) | 1.08 fold enrichment (6-mer frequency, TF over GST control)
